A short description of assay [1]: VALA_TUBHUV_Agonist_CellCount: Viability Assessment in the VALA Sciences human Umbilical Vein Endothelial Tubule Formation (TUBHUV) Agonism Assay (AID 2284309; active = hit-call score of the fitted dose curve at least 0.9, where 1 is the maximum). The method in brief: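 HUVEC co-cultured 1:3 with HDF for 3 days in 10 ng/ml VEGF, then compounds added in VEGF medium for a further 3 days (72 h). Nuclear-stain/CD31 imaging cell count. Positive-direction fit versus 0.1% DMSO vehicle.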

A short description of assay [2]: VALA_TUBIPS_Agonist_TubuleLength: VALA Sciences human iPS-derived Endothelial Tubule Formation (TUBIPS) Agonism Assay (AID 2284311; active = hit-call score of the fitted dose curve at least 0.9, where 1 is the maximum). In outline:
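Human iPS-derived endothelial cells were exposed to compound for 72 h. Tubule formation was imaged by high-content fluorescence and scored as gain of signal relative to DMSO vehicle (agonist mode).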

A short description of assay [3]: IUF_NPC2c_oligodendrocyte_migration_120hr: Leibniz Research Institute for Environmental Medicine (IUF) 120-hour Neural Progenitor Cell Migration Assay for Oligodendrocyte Migration (NPC2c) (AID 2284297).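 Also: O4-positive oligodendrocyte migration distance divided by radial glia migration distance.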 The method in brief: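 Primary hNPC spheres migrating on extracellular matrix, exposed five days to a 7-point dilution series with solvent control. Oligodendrocyte migration was scored by high-content imaging of O4 immunostaining and expressed relative to radial glia distance.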

Assay [4] in a line: IUF_NPC2a_radial_glia_migration_120hr: Leibniz Research Institute for Environmental Medicine (IUF) 120-hour Neural Progenitor Cell Migration Assay for Radial Glia Migration (NPC2a) (AID 2284298). The method in brief: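 In this multiplexed test, fetal hNPC spheres migrate radially on poly-D-lysine/laminin in N2 medium (37C, 5% CO2, pH 7.2-7.6) under continuous compound exposure over five days. Migration is scored at 120 h from automated Hoechst nuclear imaging.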

A short description of assay [5]: IUF_NPC2a_radial_glia_migration_72hr: Leibniz Research Institute for Environmental Medicine (IUF) 72-hour Neural Progenitor Cell Migration Assay for Radial Glia Migration (NPC2a) (AID 2284299). In outline: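 Migration out of plated human neural progenitor spheres is scored at 72 h as the distance in um from the sphere core edge to the edge of the migration area. Values are the mean of four manual measurements per well, normalised to DMSO.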

Assay [6] can be described thus: IUF_NPC2b_neuronal_migration_120hr: Leibniz Research Institute for Environmental Medicine (IUF) 120-hour Neural Progenitor Cell Migration Assay for Neuron Migration (NPC2b) (AID 2284300). The method in brief: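 Neurons identified by TUBB3 immunostaining and Hoechst nuclei; migration distance measured automatically on fixed wells at 120 h, normalized to glia migration. Exposure spanned five days of differentiation in N2 medium, seven test concentrations.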

The nature of assay [7]: IUF_NPC3_neuronal_differentiation_120hr: Leibniz Research Institute for Environmental Medicine (IUF) 120-hour Neuronal Differentiation Assay (NPC3) (AID 2284301). In outline:
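Human fetal (GW 16-19) neural progenitor spheres (0.3 mm) plated on poly-D-lysine/laminin in N2 differentiation medium, exposed 120 h at 37C with half-medium renewal day 3; 7 concentrations. TUBB3+ cells as % of Hoechst nuclei, CNN-identified; DMSO baseline.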

Assay [8] is described as follows: IUF_NPC4_neurite_length_120hr: Leibniz Research Institute for Environmental Medicine (IUF) 120-hour Neuronal Morphology Assay for Neurite Length (NPC4) (AID 2284302). In outline:
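Human fetal neural progenitor spheres (0.3 mm) plated on poly-D-lysine/laminin in N2 differentiation medium, exposed from day 0 for 120 h with half-medium refresh at day 3, 37C. Mean neurite length (um) of TUBB3-positive neurons from skeletonized immunostaining images; DMSO ≤0.1%.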

Assay [9] is described as follows: IUF_NPC4_neurite_area_120hr: Leibniz Research Institute for Environmental Medicine (IUF) 120-hour Neuronal Morphology Assay for Neurite Area (NPC4) (AID 2284305; active = hit-call score of the fitted dose curve at least 0.9, where 1 is the maximum). In outline: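 Human fetal neural progenitor spheres (0.3 mm) plated on poly-D-lysine/laminin in N2 differentiation medium, exposed 120 h (7 concentrations, DMSO ≤0.1%, half-medium refresh day 3). Fixed, TUBB3 immunostained; mean neurite area per neuron by Omnisphero skeletonization.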

A short description of assay [10]: IUF_NPC2-5_cytotoxicity_72hr: Cytotoxicity Assessment at 72 hours in the Leibniz Research Institute for Environmental Medicine (IUF) Neural Progenitor Cell Migration and Differentiation Assay for Cytotoxicity (NPC2-5) (AID 2284306; active = hit-call score of the fitted dose curve at least 0.9, where 1 is the maximum;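 also: LDH release into supernatant measured by resorufin fluorescence marking membrane damage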). The method in brief: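 Human fetal primary neural progenitor spheres (0.3 mm) plated on poly-D-lysine/laminin in N2 differentiation medium, exposed from day 0 at 37C. LDH-dependent resazurin-to-resorufin fluorescence in supernatant at 72 h; 7 concentrations, DMSO at most 0.1%.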

Assay [11] is described as follows: IUF_NPC2-5_cytotoxicity_120hr: Cytotoxicity Assessment at 120 hours in the Leibniz Research Institute for Environmental Medicine (IUF) Neural Progenitor Cell Migration and Differentiation Assay (NPC2-5) (AID 2284307; active = hit-call score of the fitted dose curve at least 0.9, where 1 is the maximum;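 as to AC50: LDH released into supernatant as membrane damage marker via resorufin fluorescence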). The method in brief:
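Fluorescence (RFU) from LDH-driven resazurin reduction in medium supernatants measured loss of membrane integrity after 120 h of compound exposure of differentiating primary human neural progenitor spheres on an extracellular matrix.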

Assay [12] is described as follows: VALA_TUBHUV_Antagonist_CellCount: Viability Assessment in the VALA Sciences human Umbilical Vein Endothelial Tubule Formation (TUBHUV) Antagonism Assay (AID 2284310; active = hit-call score of the fitted dose curve at least 0.9, where 1 is the maximum). The method in brief: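 HUVEC co-cultured with HDF (1:3) 3 days in 10 ng/ml VEGF, then 3 days with compounds in VEGF medium. Fixed, nuclear stain and CD31 immunofluorescence, imaged; cell counts fitted versus 0.1% DMSO, loss of signal read as lower viability.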

Assay [13] in a line: IUF_NPC2-5_viability_120hr: Viability Assessment at 120 hours in the Leibniz Research Institute for Environmental Medicine (IUF) Neural Progenitor Cell Migration and Differentiation Assay (NPC2-5) (AID 2284312). The method in brief:
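Human fetal neural progenitor spheres (0.3 mm) plated on poly-D-lysine/laminin in N2 differentiation medium, exposed 120 h with half-medium refresh at day 3. Viability by alamar blue resazurin fluorescence; 7 concentrations, DMSO max 0.1%.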

Assay [14] in a line: VALA_TUBIPS_Antagonist_TubuleLength: VALA Sciences human iPS-derived Endothelial Tubule Formation (TUBIPS) Antagonist Assay (AID 2284313; active = hit-call score of the fitted dose curve at least 0.9, where 1 is the maximum). The method in brief:
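Cells grown 3 days with 10 ng/ml VEGF, then exposed to compounds in VEGF medium for another 3 days. After fixation, nuclear stain and CD31 immunofluorescence imaging gave mean total tubule length against 0.1% DMSO; suramin (100 uM) inhibition control.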

Assay [15] can be described thus: VALA_MIGHUV2_CellCount: Viability Assessment in the VALA Sciences human Umbilical Vein Endothelial Cell Migration (MIGHUV) Assay, Area of Scratch Wound after Recovery (AID 2284314; active = hit-call score of the fitted dose curve at least 0.9, where 1 is the maximum). In outline:
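Scratch-wounded HUVEC monolayers received test chemical within 30 min, 6-point concentration response in triplicate, 0.1 % DMSO vehicle. After 24 h wound recovery, fixed cells were Hoechst-stained and nuclei imaged; loss of signal versus DMSO indicates reduced viability.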

Assay [16] is described as follows: IUF_NPC5_oligodendrocyte_differentiation_120hr: Leibniz Research Institute for Environmental Medicine (IUF) 120-hour Oligodendrocyte Differentiation Assay (NPC5) (AID 2284304; active = hit-call score of the fitted dose curve at least 0.9, where 1 is the maximum;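 also: primary human fetal neural progenitor spheres plated to migrate and differentiate; share of O4-positive cells among Hoechst nuclei found by CNN image analysis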). In outline: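 Human primary NPC neurospheres migrating and differentiating on laminin for 120 h under continuous compound exposure (serial dilution, solvent control). Endpoint: percent O4+ oligodendrocytes among Hoechst nuclei, detected by CNN image analysis, with DMSO as negative control.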

In the next assay the test system is IYD (gene 389434). Nature of the assay: CCTE_GLTED_hIYD: CCTE's human Iodotyrosine Deiodinase (xIYD) Inhibition Assay, Great Lakes Toxicology and Ecology Division (GLTED) Lab (AID 2284317; active = hit-call score of the fitted dose curve at least 0.9, where 1 is the maximum;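 also: cell-free human IYD enzyme made in baculovirus insect cells; iodide freed from monoiodotyrosine measured by cerium arsenite color change at 420 nm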). In outline: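 First, recombinant human IYD (baculovirus-insect cells), MIT and chemical incubated 3 h. Next, iodide isolated on Dowex. Finally, Sandell-Kolthoff rate read at 420 nm, with platewise normalization to MNT and solvent controls.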

The nature of assay [17]: VALA_MIGHUV2_Bcatenin: VALA Sciences human Umbilical Vein Endothelial Cell Migration (MIGHUV) Assay, Nuclear Translocation of beta-Catenin after Recovery (AID 2284315; active = hit-call score of the fitted dose curve at least 0.9, where 1 is the maximum). In outline: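 HUVEC (4000 cells/well) scratch-wounded, dosed within 30 min over 6 concentrations in triplicate, recovered 24 h. After fixation, Hoechst and anti-beta-catenin immunofluorescence imaged for nuclear CTNB. Gain of signal versus 0.1% DMSO.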

Assay [18] in a line: VALA_MIGHUV2_WoundArea: VALA Sciences human Umbilical Vein Endothelial Cell Migration (MIGHUV) Assay, Area of Scratch Wound after Recovery (AID 2284316; active = hit-call score of the fitted dose curve at least 0.9, where 1 is the maximum). The method in brief: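 HUVEC seeded at 9000 cells/well, scratched after 24 h; test chemical added within 30 min, 6-point concentration response in triplicate (0.1% DMSO vehicle). After 24 h wound recovery, cells fixed and Hoechst-stained nuclei in wound area imaged; Cytochalasin D reference control.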

Read-out in a further assay: CD69, CD69 (gene 969)
The assay is described as follows: BSK_LPS_CD69: BioMAP Diversity Plus: LPS Assay for CD69 Biomarker Activity (AID 2284303). As to conditions: primary human HUVEC with PBMC. In outline:
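Human umbilical vein endothelial cells co-cultured with PBMC under LPS stimulation, chemical exposure 24 h; cell-surface CD69 measured by ELISA and fitted in the positive direction versus DMSO.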

Structures are written as SMILES. Inconclusive results are not listed. Some structures have more than one record in an assay (separate samples or runs), and their calls can disagree. Calls of active or inactive are those of the source. The calls were made as follows, unless noted: active = hit-call score of the fitted dose curve at least 0.9, where 1 is the maximum; inactive = score below 0.9.

This note sets out measurements from PubChem BioAssay (EPA / NIEHS).

As to `Clc1ccc(Cl)c(Cl)c1`, the call in [1] and in [2] was inactive.

Regarding `O=P(OCCCl)(OCCCl)OCCCl`, the compound was called inactive in [3], in assay [4], in assay [5], in assay [6], in [7] and in assay [8]. Moreover, the compound was called inactive in [9], in [10], in assay [11], in assay [1], in [2] and in assay [13]. In addition, the call in [14] and in [15] was inactive. For the same compound, in [12], the AC50 is 88300 nM (active).

With `COC(=O)Nc1nc2ccccc2[nH]1`, the call in assay [3], in assay [6], in assay [7], in assay [9] and in [10] was inactive. For the same compound, the concentration at half-maximal activity (AC50) was 11300 nM (active) in assay [4], 8090 nM (active) in [5], 8960 nM (active) in [8] and 12500 nM (active) in [13].

Turning to `COP(=S)(OC)SCN1C(=O)c2ccccc2C1=O`, the call in assay [3], in assay [4], in assay [5], in [6], in assay [7] and in assay [8] was inactive. Further, the result in [16], in [9], in assay [10], in assay [11] and in assay [13] was inactive.

Turning to `CCCCOC(=O)c1ccccc1C(=O)OCc1ccccc1`, the call in assay [3], in [4], in [6], in assay [7], in [8] and in assay [9] was inactive. Further, the call in assay [10], in assay [11] and in assay [13] was inactive. Also, the AC50 in [5] was 18500 nM (active).

Consider `Clc1ccc(C(c2ccc(Cl)cc2)C(Cl)(Cl)Cl)cc1`, for which, in the assay with IYD (gene 389434), the AC50 is 35200 nM (active).

Turning to `[O-][Cl+]O`, the outcome in [3], in assay [4], in [5], in assay [6], in [7] and in assay [8] was inactive. The compound was classed as inactive in [9], in assay [10], in [11] and in assay [13].

On to `OCCOCCO`, for which the compound was called inactive in assay [3], in assay [4], in assay [5], in assay [6], in assay [7] and in assay [8]. Moreover, the result in assay [16], in [10], in assay [11] and in assay [13] was inactive.

On to `CCC[CH2][Sn]([Cl])([CH2]CCC)[CH2]CCC`, for which the half-maximal activity concentration (AC50) in assay [3] is 325 nM (active); in [4], 370 nM (active); in [5], 386 nM (active); in assay [6], 319 nM (active); in [7], 284 nM (active); in [8], 303 nM (active). Further, the concentration at half-maximal activity (AC50) is 120 nM (active) in assay [16]; 312 nM (active) in assay [9]; 310 nM (active) in [10]; 455 nM (active) in [11]; 393 nM (active) in [13].

As to `Oc1ccc2ccc3cccc4ccc1c2c34`, the call in [1], in [12] and in assay [14] was inactive.

`CO[C@@H]1[C@H](OC(=O)NC(=O)CCl)CC[C@]2(CO2)[C@H]1[C@@]1(C)O[C@@H]1CC=C(C)C`: the outcome in [1], in assay [12], in assay [14] and in assay [18] was inactive. Also, the AC50 in assay [17] was 1.29 nM (active).

Regarding `CC(C)(C)C(O)(CCc1ccc(Cl)cc1)Cn1cncn1` (stereo unspecified), the call in assay [3], in [5], in assay [6], in assay [7], in [8] and in assay [16] was inactive. Further, the outcome in assay [9], in [10], in [11] and in assay [13] was inactive.

In the case of `CCNS(=O)(=O)C(F)(F)C(F)(F)C(F)(F)C(F)(F)C(F)(F)C(F)(F)C(F)(F)C(F)(F)F`, in the assay with CD69, CD69 (gene 969), the AC50 is 15400 nM (active) and the result was inactive.

As for `CC(C)COC(=O)c1ccccc1C(=O)OCC(C)C`, the compound was classed as inactive in assay [3], in assay [4], in assay [5], in [6], in assay [7] and in [8]. The result in assay [16], in assay [9], in [10], in assay [11] and in [13] was inactive.

Take `CNC(=O)Oc1cccc2c1OC(C)(C)C2`: the result in assay [3], in assay [4], in assay [5], in assay [6], in assay [7] and in assay [8] was inactive. In addition, the call in [16], in assay [9], in assay [10], in assay [11] and in [13] was inactive.

What is called AC50 is the midpoint of the concentration-response curve, whichever way the signal moves.
